Measurements reported in PubChem BioAssay (NCI).
This is part of a sample that, as a whole, favours compounds with a hit. Of some 83,000 tested, about 20% had one in any assay.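 Compound tested at a single concentration for 48 hours in 96-well plates; a percent growth value below 10 was scored as active.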 Active and inactive are the calls of the source.

Key:
Assay in all cases: NCI-60 one-dose screen, 48 h (100 = growth as untreated, 0 = no growth, -100 = all killed)
Details in all cases: 10 µM
DU-145 prostate = system: DU-145 prostate
K-562 leukemia = system: K-562 leukemia
MALME-3M melanoma = system: MALME-3M melanoma
MDA-MB-231 breast = system: MDA-MB-231 breast
RXF 393 renal = system: RXF 393 renal
SF-268 CNS = system: SF-268 CNS
SF-295 CNS = system: SF-295 CNS
SF-539 CNS = system: SF-539 CNS
UACC-257 melanoma = system: UACC-257 melanoma
M14 melanoma = system: M14 melanoma
HCT-15 colon = system: HCT-15 colon
HT29 colon = system: HT29 colon
SNB-75 CNS = system: SNB-75 CNS
SNB-19 CNS = system: SNB-19 CNS
U251 CNS = system: U251 CNS
PC-3 prostate = system: PC-3 prostate
SK-MEL-5 melanoma = system: SK-MEL-5 melanoma
UACC-62 melanoma = system: UACC-62 melanoma
LOX IMVI melanoma = system: LOX IMVI melanoma
SK-MEL-28 melanoma = system: SK-MEL-28 melanoma

Measured: growth

Nc1ccc(Sc2ccc3c4c2cccc4c(=O)n2c4ccccc4nc32)cc1
inactive: DU-145 prostate 39.3% | K-562 leukemia 60.3% | MALME-3M melanoma 34% | MDA-MB-231 breast 54.4% | RXF 393 renal 72.6% | SF-268 CNS 59.4% | SF-295 CNS 12% | SF-539 CNS 48.5% | UACC-257 melanoma 71% | M14 melanoma 45.4% | HCT-15 colon 40.5% | HT29 colon 66.7% | SNB-75 CNS 43.7% | SNB-19 CNS 46.3% | U251 CNS 39.9% | PC-3 prostate 50.4% | SK-MEL-5 melanoma 39.4% | UACC-62 melanoma 31.9% | LOX IMVI melanoma 29.2% | SK-MEL-28 melanoma 73.7%

Cc1ccc(S(=O)(=O)Nc2cccc3[nH]c(C(F)(F)F)nc23)cc1
active: RXF 393 renal 3.7% | SF-295 CNS 0.543% | SF-539 CNS -11.9% | HT29 colon 4.99% | SNB-75 CNS -4.83% | SK-MEL-5 melanoma 7.01%
inactive: DU-145 prostate 19% | K-562 leukemia 11.6% | MALME-3M melanoma 12.7% | MDA-MB-231 breast 31.4% | SF-268 CNS 60% | UACC-257 melanoma 43.1% | M14 melanoma 15.2% | HCT-15 colon 28.3% | SNB-19 CNS 39.2% | U251 CNS 29.8% | PC-3 prostate 17.2% | UACC-62 melanoma 36.9% | LOX IMVI melanoma 41.4% | SK-MEL-28 melanoma 38.4%

O=C(Nc1cccc(Cl)c1)OCC(COC(=O)Nc1cccc(Cl)c1)(COC(=O)Nc1cccc(Cl)c1)[N+](=O)[O-]
inactive: DU-145 prostate 44.2% | K-562 leukemia 26.4% | MALME-3M melanoma 59% | MDA-MB-231 breast 40.3% | RXF 393 renal 57.1% | SF-268 CNS 35.4% | SF-295 CNS 20.8% | SF-539 CNS 59.5% | UACC-257 melanoma 52.3% | M14 melanoma 24.4% | HCT-15 colon 22.6% | HT29 colon 32% | SNB-75 CNS 49.9% | SNB-19 CNS 42.8% | U251 CNS 34.7% | PC-3 prostate 24.1% | SK-MEL-5 melanoma 44.2% | UACC-62 melanoma 31.9% | LOX IMVI melanoma 15.6% | SK-MEL-28 melanoma 51.1%

OC(CNC1CCCC1)Cn1c2ccccc2c2ccccc21 (stereo not given)
inactive: DU-145 prostate 23% | RXF 393 renal 31.2% | SF-268 CNS 44.8% | SNB-75 CNS 51.5% | SNB-19 CNS 33.8% | PC-3 prostate 27%
active: K-562 leukemia 3.31% | MALME-3M melanoma -70.8% | MDA-MB-231 breast -23.9% | SF-295 CNS -29.8% | SF-539 CNS -69.9% | UACC-257 melanoma -13.2% | M14 melanoma -68.1% | HCT-15 colon -37.6% | HT29 colon -0.747% | U251 CNS -34.5% | SK-MEL-5 melanoma -61.6% | UACC-62 melanoma -50.9% | LOX IMVI melanoma -75.9% | SK-MEL-28 melanoma -60%

C=CCNC(=S)NN
inactive: DU-145 prostate 92.5% | K-562 leukemia 52.4% | MALME-3M melanoma 79.7% | MDA-MB-231 breast 90.9% | RXF 393 renal 105% | SF-268 CNS 95.8% | SF-295 CNS 88.8% | SF-539 CNS 95.1% | UACC-257 melanoma 50.7% | M14 melanoma 97.9% | HCT-15 colon 90.7% | HT29 colon 55.5% | SNB-75 CNS 95.3% | SNB-19 CNS 94.4% | U251 CNS 77.4% | PC-3 prostate 58.4% | SK-MEL-5 melanoma 99.5% | UACC-62 melanoma 99.6% | LOX IMVI melanoma 97.3% | SK-MEL-28 melanoma 104%

O=C(Nc1ccc(CN2CCOCC2)cc1)c1ccc(-c2cc(Cl)ccc2Cl)o1
inactive: DU-145 prostate 75.4% | RXF 393 renal 38.4% | SF-268 CNS 57.8% | SF-295 CNS 57.6% | SF-539 CNS 88.3% | UACC-257 melanoma 49.4% | HCT-15 colon 17% | SNB-75 CNS 48% | SNB-19 CNS 54.7% | U251 CNS 32.4% | PC-3 prostate 41.4% | SK-MEL-5 melanoma 37.1% | SK-MEL-28 melanoma 41.4%
active: K-562 leukemia -23.7% | MALME-3M melanoma -53.4% | MDA-MB-231 breast 9.54% | M14 melanoma -44.2% | HT29 colon 2.85% | UACC-62 melanoma -56.1% | LOX IMVI melanoma 4.07%

O=NN(CCCl)C(=O)NCc1ccc(-c2ccc(CNC(=O)N(CCCl)N=O)cc2)cc1
inactive: DU-145 prostate 112% | K-562 leukemia 84.2% | MALME-3M melanoma 74.3% | MDA-MB-231 breast 124% | RXF 393 renal 108% | SF-268 CNS 69.7% | SF-295 CNS 83.2% | SF-539 CNS 65.7% | UACC-257 melanoma 96.6% | M14 melanoma 95.4% | HCT-15 colon 98.7% | HT29 colon 96.9% | SNB-75 CNS 82.7% | SNB-19 CNS 84.6% | U251 CNS 70.3% | PC-3 prostate 86.7% | SK-MEL-5 melanoma 94.2% | UACC-62 melanoma 86.2% | LOX IMVI melanoma 72.2% | SK-MEL-28 melanoma 104%

COc1ccc(-c2nnc(SCC(=O)c3ccccc3)o2)cc1
inactive: DU-145 prostate 102% | K-562 leukemia 92.3% | MALME-3M melanoma 104% | MDA-MB-231 breast 99.3% | RXF 393 renal 94.2% | SF-268 CNS 102% | SF-295 CNS 101% | SF-539 CNS 98.8% | UACC-257 melanoma 89.4% | M14 melanoma 101% | HCT-15 colon 96.3% | HT29 colon 90.8% | SNB-75 CNS 92.5% | SNB-19 CNS 96.9% | U251 CNS 98.1% | PC-3 prostate 97.1% | SK-MEL-5 melanoma 92.8% | UACC-62 melanoma 88.3% | LOX IMVI melanoma 92.8% | SK-MEL-28 melanoma 106%

N#Cc1ncc(-c2cc(F)ccc2F)c(NC2CCCCCC2)n1
inactive: DU-145 prostate 97.8% | K-562 leukemia 90.2% | MALME-3M melanoma 114% | MDA-MB-231 breast 60.7% | RXF 393 renal 82.8% | SF-268 CNS 60% | SF-295 CNS 69.1% | SF-539 CNS 79.7% | UACC-257 melanoma 81.8% | M14 melanoma 104% | HCT-15 colon 82.8% | HT29 colon 94.7% | SNB-75 CNS 67.3% | SNB-19 CNS 64% | PC-3 prostate 60.7% | SK-MEL-5 melanoma 84.9% | UACC-62 melanoma 60.9% | LOX IMVI melanoma 80.6% | SK-MEL-28 melanoma 80.8%
active: U251 CNS 9.98%

N#CN1CC[C@H](C(=O)Nc2ncc(-c3ccncc3)s2)C1
active: DU-145 prostate 8.45% | K-562 leukemia 3.89% | MALME-3M melanoma -19.4% | MDA-MB-231 breast 2.16% | RXF 393 renal -58.8% | SF-268 CNS 5.17% | SF-295 CNS 4.53% | SF-539 CNS -20.7% | UACC-257 melanoma -19.4% | M14 melanoma 1.13% | HCT-15 colon 2.59% | HT29 colon -39.9% | SNB-75 CNS -37.5% | SNB-19 CNS 9.6% | U251 CNS 1.7% | PC-3 prostate 5.04% | SK-MEL-5 melanoma -17.1% | UACC-62 melanoma -26.9% | LOX IMVI melanoma 2.09% | SK-MEL-28 melanoma 5.92%

CNC(=O)c1cc(Oc2ccc(NC(=O)Nc3ccc(Cl)c(C(C)(C)C)c3)c(F)c2)ccn1
active: MALME-3M melanoma 0.423% | SK-MEL-5 melanoma -23.2%
inactive: DU-145 prostate 60.8% | K-562 leukemia 19% | MDA-MB-231 breast 48.4% | RXF 393 renal 90% | SF-268 CNS 59.1% | SF-295 CNS 24.5% | SF-539 CNS 46.6% | UACC-257 melanoma 20.7% | M14 melanoma 22.4% | HCT-15 colon 38.9% | HT29 colon 25.9% | SNB-75 CNS 104% | SNB-19 CNS 60% | U251 CNS 52% | PC-3 prostate 37.7% | UACC-62 melanoma 16% | LOX IMVI melanoma 16.6% | SK-MEL-28 melanoma 34.8%

CCc1nn2c(-c3ccccc3)c(-c3cc(OC)c(OC)c(OC)c3)nc2s1
inactive: DU-145 prostate 102% | K-562 leukemia 92.1% | MALME-3M melanoma 62.4% | MDA-MB-231 breast 76.8% | RXF 393 renal 88.9% | SF-268 CNS 96% | SF-295 CNS 89.1% | SF-539 CNS 97.3% | UACC-257 melanoma 107% | M14 melanoma 99.1% | HCT-15 colon 72.9% | HT29 colon 74.5% | SNB-75 CNS 45.9% | SNB-19 CNS 85.3% | U251 CNS 98.8% | PC-3 prostate 71.4% | SK-MEL-5 melanoma 71.9% | UACC-62 melanoma 71.8% | LOX IMVI melanoma 88.2% | SK-MEL-28 melanoma 29.5%

O=C(c1ccc(Cl)cc1)c1no[n+]([O-])c1C(=O)c1ccc(Cl)cc1
inactive: DU-145 prostate 94.1% | MDA-MB-231 breast 124% | RXF 393 renal 44.6% | SF-268 CNS 102% | SF-295 CNS 83.8% | SF-539 CNS 98.5% | UACC-257 melanoma 104% | M14 melanoma 92.5% | HCT-15 colon 95.7% | HT29 colon 67.3% | SNB-75 CNS 97.9% | SNB-19 CNS 115% | U251 CNS 104% | PC-3 prostate 92.9% | SK-MEL-5 melanoma 98.3% | UACC-62 melanoma 118% | SK-MEL-28 melanoma 117%
active: K-562 leukemia 5.95% | MALME-3M melanoma -76.2% | LOX IMVI melanoma -74.2%

CCCCCCCCCCCCCC[n+]1ccccc1
active: DU-145 prostate -48.6% | K-562 leukemia 0.808% | MALME-3M melanoma -50.8% | MDA-MB-231 breast -62.6% | RXF 393 renal -69.6% | SF-268 CNS -37.3% | SF-295 CNS -89.8% | SF-539 CNS -30.7% | UACC-257 melanoma -70.8% | M14 melanoma -33.5% | HT29 colon -52.4% | SNB-75 CNS -39.5% | SNB-19 CNS -45.4% | U251 CNS -88.3% | PC-3 prostate -80.8% | SK-MEL-5 melanoma -95.3% | UACC-62 melanoma -81.1% | LOX IMVI melanoma -72.1% | SK-MEL-28 melanoma -23.5%
inactive: HCT-15 colon 34.5%

CCCC(C)c1ccc(OCCCCCCN2CCNCC2)cc1 (stereo not given)
inactive: DU-145 prostate 38.4% | MALME-3M melanoma 37% | SF-268 CNS 70.4% | SF-539 CNS 56.1% | UACC-257 melanoma 79% | M14 melanoma 57.5% | SNB-75 CNS 35.9% | SNB-19 CNS 56% | PC-3 prostate 49.4% | SK-MEL-5 melanoma 53.5% | SK-MEL-28 melanoma 13.2%
active: K-562 leukemia -34.1% | MDA-MB-231 breast -0.569% | RXF 393 renal -13.3% | SF-295 CNS -6.71% | HCT-15 colon -39.3% | HT29 colon 5.51% | U251 CNS -2.39% | UACC-62 melanoma -46.4% | LOX IMVI melanoma -88.3%
